Assay [1] in a line: Nuclear factor erythroid 2-related factor 2/antioxidant responsive element (Nrf2/ARE) small molecule agonists: qHTS cell viability counter screen in human keratinocytes (AID 1919968; active means well fitted curve in the direction sought with a large enough effect in the repeat runs; an effect the other way counts as inactive or inconclusive; further: nearly all actives have a fitted effect of over 55% in size; further: potency means the concentration at half of the fitted maximal effect). In short, it runs like this:
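Viability counter-screen: KeratinoSens reporter cells, DMSO-delivered compounds, 23 h at 37 C, CellTiter-Fluor fluorescence.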

Assay [2] is described as follows: Nuclear factor erythroid 2-related factor 2/antioxidant responsive element (Nrf2/ARE) small molecule agonists: luciferase reporter gene qHTS assay in human keratinocytes (AID 1919969). Further: nearly all actives have a fitted effect of over 35% in size.
Assay [3] concerns the target Gonadotropin-releasing hormone receptor (Homo sapiens) (UniProt P30968). Description: Human gonadotropin-releasing hormone receptor (GnRHR) small molecule agonists, calcium flux assay in GnRHR-HEK293 cells (AID 1920063). Further: nearly all actives have a fitted effect of over 35% in size. Further: potency means the concentration at half of the fitted maximal effect. In short, it runs like this: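 Tox21-format agonist screen using human GnRHR-expressing HEK293 cells and a fluorescent calcium dye; kinetic 3-min fluorescence reading after compound addition, 15-point concentration series run in triplicate.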
(In general: Calcium assays in cells follow changes in intracellular calcium, usually with a dye or a luminescent sensor.)

Assay [4] in a line: G protein-coupled receptor (GPCR) small molecule agonists, calcium flux assay: HEK293 wild type cell line counter screen (AID 1920065). In short, it runs like this:
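In this agonist-mode screen, ATP is the positive control and DMSO the vehicle. Cells grow 18 h before a 1 h dye incubation at 37 C; signal is taken at Ex/Em 480/540 over 3 min.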

Assay [5] is described as follows: p53 small molecule agonists, cell-based qHTS assay with rat liver microsomes (AID 1963578). The procedure, abridged: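 p53RE-bla cells, 4,000/well, pre-incubated 5 h, then given compounds plus rat liver microsomes (0.5 mg/mL final) and NADPH (0.5 mg/mL final). Incubation 16 h at 37 C; beta-lactamase reporter read by LiveBLAzer fluorescence after 2 h at room temperature.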
(In qHTS, concentration-response curves come from the screen itself.)

A short description of assay [6]: p53 small molecule agonists, cell-based qHTS assay: qHTS cell viability counter screen (AID 1963581). Further: nearly all actives have a fitted effect of over 45% in size. The procedure, abridged:
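Compounds are pinned onto HCT-116 p53RE-bla cells and left 16 h at 37 C. Following the reporter FRET read, ATP is quantified by CellTiter-Glo luminescence after 30 min at room temperature.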

A short description of assay [7]: p53 small molecule agonists, cell-based qHTS assay (AID 1963582; active means well fitted activation curve with a large enough effect in the signal ratio in the repeat runs, not every such curve was filed as active; the % refers to the signal ratio). In short, it runs like this:
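Agonist activity was scored from beta-lactamase FRET fluorescence in p53RE-bla cells treated 16 h at 37 C with compounds in DMSO, substrate incubation being 2 h at room temperature.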

Assay [8] deals with D(2) dopamine receptor (Homo sapiens) (UniProt P14416). Description: Dopamine D2 receptor (DRD2) small molecule antagonists, cell-based qHTS assay (AID 1963595; active means well fitted inhibition curve with a large enough effect in the signal ratio in the repeat runs, with a control signal flat; the % refers to the signal ratio; further: potency means the concentration at half of the fitted maximal effect). In short, it runs like this: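 Human DRD2 antagonist qHTS measuring cAMP by HTRF. The cells are exposed to compound for 10 min, then to NKH477 (200 nM) and quinpirole (12 nM) for 30 min at RT, with Ro20-1724 (0.1 mM) present throughout.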

The target in assay [9] is KiSS-1 receptor (Homo sapiens) (UniProt Q969F8). Description: Human kisspeptin (KISS1R) small molecule agonists, calcium flux assay in KISS1R-HEK293 cells (AID 1920064; active means well fitted curve in the direction sought with a large enough effect in the repeat runs; an effect the other way counts as inactive or inconclusive). The procedure, abridged: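 Intracellular calcium mobilization in KISS1R-HEK293 cells was recorded by fluorescence (Ex/Em 480/540) for 3 min following compound addition to cells pre-loaded 1 h with calcium dye.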

Assay [10] in a line: p53 small molecule agonists, cell-based qHTS assay with human liver microsomes: qHTS cell viability counter screen (AID 1963579). Further: nearly all actives have a fitted effect of over 45% in size. In short, it runs like this:
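p53RE-bla cells, 4,000/well, dosed 5 hours after plating, with human liver microsomes (0.5 mg/mL final) plus NADPH (0.5 mg/mL final), 16 hours at 37 C. Viability read as CellTiter-Glo luminescence after 30 min at room temperature.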

Assay [11] in a line: p53 small molecule agonists, cell-based qHTS assay with rat liver microsomes: qHTS cell viability counter screen (AID 1963580). Further: nearly all actives have a fitted effect of over 45% in size. In short, it runs like this:
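In HCT-116 cells carrying a p53 response element-bla reporter, compounds were metabolically activated in situ by rat liver microsomes with NADPH over 16 h. Cell ATP content then served as the cytotoxicity measure.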

Assay [12] deals with 5-hydroxytryptamine receptor 2A (Homo sapiens) (UniProt P28223). Description: 5-hydroxytryptamine receptor 2A (HTR2A) small molecule antagonists, cell-based qHTS assay (AID 1963586). Further: nearly all actives have a fitted effect of over 45% in size. Further: potency means the concentration at half of the fitted maximal effect. In short, it runs like this: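 Antagonist-mode intracellular calcium assay: DOI (4 nM) added after 5 min compound pre-incubation at room temperature to dye-loaded HTR2A-CHO cells. Fluorescence followed for 3 min, sampled every second.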

The target is the same in assay [13]. Description: 5-hydroxytryptamine receptor 2A (HTR2A) small molecule agonists, cell-based qHTS assay (AID 1963587). Further: nearly all actives have a fitted effect of over 30% in size. Further: potency means the concentration at half of the fitted maximal effect. The procedure, abridged: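 HTR2A-CHO cells, plated 18 h at 37 C/5% CO2, dye-loaded 1 h at 37 C; compounds in DMSO added by pin tool (agonist mode). Intracellular calcium flux read as kinetic fluorescence on FDSS over 2 min at 1 s intervals.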
Assay [14] addresses Muscarinic acetylcholine receptor M1 (Homo sapiens) (UniProt P11229). Description: Cholinergic receptor muscarinic 1 (CHRM1) small molecule antagonists, cell-based qHTS assay (AID 1963588). Further: nearly all actives have a fitted effect of over 40% in size. The procedure, abridged:
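CHRM1-CHO calcium-flux assay, antagonist mode. Cells were seeded 18 h, dye-loaded 1 h at 37 C and given compound for 5 min at RT, then acetylcholine was added at 50nM. FDSS fluorescence was read 3 min; 15 concentrations, three runs.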

Assay [15] has the same target. Description: Cholinergic receptor muscarinic 1 (CHRM1) small molecule agonists, cell-based qHTS assay (AID 1963589). Further: nearly all actives have a fitted effect of over 35% in size. In short, it runs like this:
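Stable CHRM1-CHO cells (human receptor) were incubated 18 h, dye-loaded for 1 h at 37 C and exposed to test compounds for agonist activity, with calcium-dependent fluorescence followed kinetically.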

Assay [16] can be described thus: cAMP Responsive Elements (CRE) small molecule agonists, cell-based qHTS assay (AID 1963590). The procedure, abridged: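 FRET-based beta-lactamase readout (LiveBLAzer B/G, 2 h RT) quantified CRE activation in HEK 293T CRE-bla cells after 3 h treatment with DMSO-dissolved compounds.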
The nature of assay [17]: cAMP Responsive Elements (CRE) small molecule antagonists, cell-based qHTS assay (AID 1963591; active means well fitted inhibition curve with a large enough effect in the signal ratio in the repeat runs, not every such curve was filed as active; the % refers to the signal ratio; further: potency means the concentration at half of the fitted maximal effect). In short, it runs like this:
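qHTS in CRE-bla HEK 293T cells: compound in DMSO, then 0.25 uM NKH477 (final), 3 h at 37 °C/5% CO2; beta-lactamase FRET read-out after 2 h substrate incubation.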

Assay [18] deals with Beta-2 adrenergic receptor (Homo sapiens) (UniProt P07550). Description: Adrenergic beta2 receptor (ADRB2) small molecule antagonists, cell-based qHTS assay (AID 1963592). Further: nearly all actives have a fitted effect of over 50% in size. Further: potency means the concentration at half of the fitted maximal effect. The procedure, abridged: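 Cells (CHO, stable ADRB2 overexpression) incubated 18-20hr at 37C; compounds added from DMSO; agonist mix (1nM isoproterenol, 100uM IBMX, 25uM Ro-20-1724) added; 0.5hr RT; d2-cAMP and anti-cAMP-cryptate added; 1hr RT; 665/615 nm read.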

Assay [19] addresses D(2) dopamine receptor (Homo sapiens) (UniProt P14416). Description: Dopamine D2 receptor (DRD2) small molecule agonists, cell-based qHTS assay (AID 1963594). Further: nearly all actives have a fitted effect of over 35% in size. The procedure, abridged:
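HEK293 cells stably expressing DRD2 were cultured 24 h at 37 C, then given Ro20-1724 (0.1 mM final) and compounds for 10 min at room temperature. NKH477 (200nM) was then added for 30 min. cAMP was read by HTRF.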

In assay [20] the target is Beta-2 adrenergic receptor (Homo sapiens) (UniProt P07550). Description: Adrenergic beta2 receptor (ADRB2) small molecule agonists, cell-based qHTS assay (AID 1963593).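 Further: CHO cells stably overexpressing human ADRB2.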 In short, it runs like this: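 CHO cells stably over-expressing ADRB2 were plated overnight at 37C, then dosed with compounds plus a stimulation mix containing 100uM IBMX and 25uM Ro-20-1724 for 0.5hr at room temperature. cAMP was measured by HTRF competition, 1hr.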

A number with no mark means an inactive call. Results filed as inconclusive are left out. Activity calls are given as the source filed them. Unless noted, the call rests on the fitted dose curve.

Sequence of Gonadotropin-releasing hormone receptor (Homo sapiens) (P30968 whole entry, looked up): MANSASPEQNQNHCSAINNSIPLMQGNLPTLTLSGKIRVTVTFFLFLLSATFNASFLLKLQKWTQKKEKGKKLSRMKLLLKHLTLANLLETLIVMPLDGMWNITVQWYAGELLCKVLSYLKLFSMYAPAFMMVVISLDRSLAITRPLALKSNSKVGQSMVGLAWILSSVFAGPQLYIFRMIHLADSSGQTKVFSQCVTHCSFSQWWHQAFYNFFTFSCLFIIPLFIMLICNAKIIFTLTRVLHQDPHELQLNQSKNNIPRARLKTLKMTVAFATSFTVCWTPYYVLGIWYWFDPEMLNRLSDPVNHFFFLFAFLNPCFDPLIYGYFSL
Sequence of Muscarinic acetylcholine receptor M1 (Homo sapiens) (P11229 whole entry, looked up): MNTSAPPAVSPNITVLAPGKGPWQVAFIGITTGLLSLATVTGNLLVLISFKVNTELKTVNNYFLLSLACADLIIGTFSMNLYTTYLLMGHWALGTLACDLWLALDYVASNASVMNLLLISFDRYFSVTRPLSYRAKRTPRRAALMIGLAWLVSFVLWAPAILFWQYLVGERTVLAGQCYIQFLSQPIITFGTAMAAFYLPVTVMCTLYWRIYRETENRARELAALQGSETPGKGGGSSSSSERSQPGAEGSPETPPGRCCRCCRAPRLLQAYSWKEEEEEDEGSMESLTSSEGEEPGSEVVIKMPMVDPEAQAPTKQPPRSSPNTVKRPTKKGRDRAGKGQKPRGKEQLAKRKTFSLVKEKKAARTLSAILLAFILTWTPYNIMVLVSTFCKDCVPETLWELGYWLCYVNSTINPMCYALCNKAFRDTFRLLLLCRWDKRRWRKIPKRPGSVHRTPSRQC
Sequence of 5-hydroxytryptamine receptor 2A (Homo sapiens) (P28223 whole entry, looked up): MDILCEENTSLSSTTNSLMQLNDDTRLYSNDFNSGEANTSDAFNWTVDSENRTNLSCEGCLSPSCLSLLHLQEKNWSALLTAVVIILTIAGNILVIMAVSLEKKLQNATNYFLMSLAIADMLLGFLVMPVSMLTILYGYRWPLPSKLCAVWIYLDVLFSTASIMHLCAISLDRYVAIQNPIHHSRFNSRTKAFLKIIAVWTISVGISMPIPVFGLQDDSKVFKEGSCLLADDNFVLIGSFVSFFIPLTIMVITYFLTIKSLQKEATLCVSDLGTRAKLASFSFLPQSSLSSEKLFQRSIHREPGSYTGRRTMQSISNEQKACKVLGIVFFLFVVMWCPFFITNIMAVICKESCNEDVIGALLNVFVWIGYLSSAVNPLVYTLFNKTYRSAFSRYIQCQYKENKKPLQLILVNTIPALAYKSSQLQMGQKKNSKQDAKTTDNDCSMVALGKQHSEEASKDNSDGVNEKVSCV
Sequence of Beta-2 adrenergic receptor (Homo sapiens) (P07550 whole entry, looked up): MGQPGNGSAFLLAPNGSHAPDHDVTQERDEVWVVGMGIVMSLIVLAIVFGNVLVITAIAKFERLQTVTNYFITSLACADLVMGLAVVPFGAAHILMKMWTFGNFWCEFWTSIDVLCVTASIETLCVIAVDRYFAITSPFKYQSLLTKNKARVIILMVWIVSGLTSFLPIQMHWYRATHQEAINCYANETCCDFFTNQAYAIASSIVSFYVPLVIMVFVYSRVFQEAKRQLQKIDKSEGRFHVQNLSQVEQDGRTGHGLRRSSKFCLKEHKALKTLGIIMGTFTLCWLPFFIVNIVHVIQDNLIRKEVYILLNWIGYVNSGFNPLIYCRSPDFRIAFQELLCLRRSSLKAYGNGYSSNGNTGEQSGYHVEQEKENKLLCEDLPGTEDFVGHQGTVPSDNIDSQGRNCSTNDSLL
Sequence of D(2) dopamine receptor (Homo sapiens) (P14416 whole entry, looked up): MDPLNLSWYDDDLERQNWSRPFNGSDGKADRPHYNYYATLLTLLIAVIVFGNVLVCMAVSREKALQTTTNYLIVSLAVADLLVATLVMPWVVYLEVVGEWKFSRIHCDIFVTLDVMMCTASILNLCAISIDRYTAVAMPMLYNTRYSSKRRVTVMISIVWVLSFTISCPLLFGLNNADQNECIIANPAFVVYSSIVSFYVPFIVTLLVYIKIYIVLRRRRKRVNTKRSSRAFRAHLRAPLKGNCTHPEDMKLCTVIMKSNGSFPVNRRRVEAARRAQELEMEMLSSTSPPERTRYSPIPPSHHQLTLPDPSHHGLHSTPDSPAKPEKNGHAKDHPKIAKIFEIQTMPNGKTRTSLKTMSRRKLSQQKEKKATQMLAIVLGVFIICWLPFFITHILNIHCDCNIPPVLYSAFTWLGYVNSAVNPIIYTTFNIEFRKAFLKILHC
Sequence of KiSS-1 receptor (Homo sapiens) (Q969F8 whole entry, looked up): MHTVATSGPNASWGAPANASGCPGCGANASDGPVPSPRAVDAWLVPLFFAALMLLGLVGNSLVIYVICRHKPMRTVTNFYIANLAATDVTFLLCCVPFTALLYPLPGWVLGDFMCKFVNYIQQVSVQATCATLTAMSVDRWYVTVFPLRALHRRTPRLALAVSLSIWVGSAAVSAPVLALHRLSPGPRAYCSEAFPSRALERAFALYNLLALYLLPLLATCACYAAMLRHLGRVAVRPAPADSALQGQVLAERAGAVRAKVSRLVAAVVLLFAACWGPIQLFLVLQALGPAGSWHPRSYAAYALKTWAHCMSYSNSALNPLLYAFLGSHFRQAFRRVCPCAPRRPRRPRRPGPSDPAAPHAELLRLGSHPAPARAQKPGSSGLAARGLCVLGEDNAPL

As for `CNCC(O)c1ccc(O)c(O)c1` (stereo not given), the Potency entry in assay [1], in [2], in [4], in assay [5], in assay [6] and in [7] was “inactive” in each case. Further, the values for the Potency in assay [3] and in assay [8] were 0.0425 µM (active) and 5.31 µM (active), respectively.
As to `Nc1ccc(F)cc1`, the Potency result in assay [1], in assay [2], in [3], in assay [9], in [10] and in assay [11] was “inactive” throughout. For the same compound, the Potency result in assay [6], in [12], in assay [13], in assay [14], in assay [15] and in assay [16] was “inactive” throughout. Moreover, the Potency result in assay [17], in assay [18], in [19] and in [8] was “inactive” throughout.
For the compound `CC(=O)OC(C)OC(=O)C(C)c1ccc(-c2ccccc2)c(F)c1` (stereo not given), the Potency entry in assay [1], in [2], in assay [3], in [4], in assay [5] and in [11] was “inactive” throughout. In addition, the Potency result in assay [6], in assay [12], in assay [13], in assay [14], in assay [15] and in [20] was “inactive” in each case. In addition, the Potency result in [19] and in [8] was “inactive” in each case.
In the case of `Cc1ccccc1OCC(=O)O`, the Potency result in assay [1], in assay [2], in assay [3], in assay [4], in assay [10] and in assay [11] was “inactive” throughout. Also, the Potency entry in assay [6], in [12], in [13], in assay [14], in [15] and in assay [16] was “inactive” each time. Also, the Potency entry in assay [17], in [18], in assay [20] and in assay [19] was “inactive” each time.
`N[C@@H](CCC(=O)O)C(=O)O`: the Potency result in assay [1], in assay [2], in [3], in assay [4], in assay [10] and in assay [11] was “inactive” in each case. The Potency result in assay [6], in assay [12], in assay [13], in assay [14], in assay [15] and in assay [16] was “inactive” throughout. Besides, the Potency result in assay [17], in assay [18], in assay [20], in assay [19] and in assay [8] was “inactive” each time.
Regarding `CC1(CN2CCC(n3c(=O)[nH]c4ccccc43)CC2)OCc2ccccc2-n2cccc21` (stereo not given), the Potency in assay [1] was 29.8 µM (active); in assay [12], 1.83 µM (active); in assay [18], 29.8 µM (active). The Potency result in [2], in assay [3], in assay [4], in [5], in [10] and in assay [11] was “inactive” throughout. Also, the Potency entry in [6], in assay [13], in [14], in [15], in assay [17] and in assay [19] was “inactive” in each case. For the same compound, the Potency entry in [8] is “inactive”.
For `O=C(NO)C1(NS(=O)(=O)c2ccc(Oc3ccc(F)cc3)cc2)CCOCC1`, the Potency entry in [1], in assay [2], in assay [3], in assay [4], in assay [10] and in assay [11] was “inactive” in each case. In addition, the Potency result in assay [6], in assay [12], in [13], in assay [14], in assay [15] and in [17] was “inactive” throughout. Also, the Potency entry in [18], in assay [19] and in assay [8] was “inactive” each time.
On to `CCCCCCCCOC(=O)c1cc(O)c(O)c(O)c1`, for which the Potency in [1] is 61.1 µM (active); in assay [3], 34.7 µM (active); in [13], 49 µM (active); in assay [17], 30.6 µM (active). Also, the Potency entry in [2], in assay [4], in assay [10], in assay [11], in [12] and in [14] was “inactive” each time. The Potency entry in assay [16], in [18] and in [19] was “inactive” throughout.

Source of the values: PubChem BioAssay (Tox21).
